Test results reported in article PMC7862700, “An all-to-all approach to the identification of sequence-specific readers for epigenetic DNA modifications on cytosine”.

Key:
Assay in all cases: DAPPL (digital affinity profiling via proximity ligation, sequencing); 10 mM Tris-HCl pH 7.5, 50 mM NaCl, 1 mM DTT, 4% glycerol, room temperature, 30 min; GST-TFs on glutathione beads, 16-mer random dsDNA library, 0.1% formaldehyde crosslink after washing; high values mean tight binding
Settings in all cases: protein: recombinant; tags: N-terminal GST; dsDNA, one strand shown
EHF = biological target: T1, EHF (Homo sapiens, UniProt Q9NZC4 1-300)
T1 sequence: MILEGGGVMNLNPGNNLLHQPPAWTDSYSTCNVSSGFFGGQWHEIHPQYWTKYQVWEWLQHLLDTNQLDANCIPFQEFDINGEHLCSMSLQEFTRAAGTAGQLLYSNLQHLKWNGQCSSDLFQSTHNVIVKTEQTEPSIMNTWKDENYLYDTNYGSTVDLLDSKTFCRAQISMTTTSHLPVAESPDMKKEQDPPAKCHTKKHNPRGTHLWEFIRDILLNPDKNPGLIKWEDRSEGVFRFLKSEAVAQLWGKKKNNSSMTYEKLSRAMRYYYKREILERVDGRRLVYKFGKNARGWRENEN
Outline: (§1)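 Yeast served to express human transcription factors as GST fusions, which were then captured on glutathione beads and labelled with DNA barcodes. Pooled with a tag-only sample, they were incubated with 200 nmole of a 16-mer random double-stranded DNA library for 30 min at room temperature in Tris/NaCl/DTT/glycerol buffer, washed, crosslinked with 0.1% formaldehyde, ligated by proximity, amplified by PCR and sequenced. Dividing each hexamer's read frequency for a factor by its frequency for the tag-only sample gives the binding signal.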

ELF3 = biological target: T2, ELF3 (Homo sapiens, UniProt P78545 1-371)
T2 sequence: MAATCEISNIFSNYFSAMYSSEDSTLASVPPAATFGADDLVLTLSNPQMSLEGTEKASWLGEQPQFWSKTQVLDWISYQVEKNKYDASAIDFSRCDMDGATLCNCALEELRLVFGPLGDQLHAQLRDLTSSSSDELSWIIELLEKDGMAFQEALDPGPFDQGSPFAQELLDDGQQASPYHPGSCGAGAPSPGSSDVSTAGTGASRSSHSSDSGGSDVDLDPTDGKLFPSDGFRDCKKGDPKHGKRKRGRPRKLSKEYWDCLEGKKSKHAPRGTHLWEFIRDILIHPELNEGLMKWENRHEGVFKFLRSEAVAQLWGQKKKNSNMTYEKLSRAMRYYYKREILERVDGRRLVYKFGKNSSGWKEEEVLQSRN
Outline: as §1

CRX = CRX (Homo sapiens, UniProt O43186 1-299)
Outline: as §1

ERF = biological target: T3, ERF (Homo sapiens, UniProt P50548 1-548)
T3 sequence: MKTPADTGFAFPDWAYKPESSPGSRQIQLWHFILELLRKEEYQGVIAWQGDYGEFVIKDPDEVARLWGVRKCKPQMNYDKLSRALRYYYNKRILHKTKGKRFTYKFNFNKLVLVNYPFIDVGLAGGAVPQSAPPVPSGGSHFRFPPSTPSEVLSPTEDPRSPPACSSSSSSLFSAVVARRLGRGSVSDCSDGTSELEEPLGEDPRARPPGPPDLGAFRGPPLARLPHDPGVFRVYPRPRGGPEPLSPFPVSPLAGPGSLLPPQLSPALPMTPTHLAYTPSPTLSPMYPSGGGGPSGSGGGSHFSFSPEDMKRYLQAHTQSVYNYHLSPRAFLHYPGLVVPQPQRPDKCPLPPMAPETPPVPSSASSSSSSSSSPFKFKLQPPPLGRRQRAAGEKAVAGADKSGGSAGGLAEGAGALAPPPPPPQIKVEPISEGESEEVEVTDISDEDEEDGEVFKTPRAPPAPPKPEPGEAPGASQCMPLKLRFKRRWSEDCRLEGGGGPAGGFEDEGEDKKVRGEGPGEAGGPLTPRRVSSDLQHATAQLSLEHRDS
Outline: as §1

ELK3 = biological target: T4, ELK3 (Homo sapiens, UniProt P41970 1-407)
T4 sequence: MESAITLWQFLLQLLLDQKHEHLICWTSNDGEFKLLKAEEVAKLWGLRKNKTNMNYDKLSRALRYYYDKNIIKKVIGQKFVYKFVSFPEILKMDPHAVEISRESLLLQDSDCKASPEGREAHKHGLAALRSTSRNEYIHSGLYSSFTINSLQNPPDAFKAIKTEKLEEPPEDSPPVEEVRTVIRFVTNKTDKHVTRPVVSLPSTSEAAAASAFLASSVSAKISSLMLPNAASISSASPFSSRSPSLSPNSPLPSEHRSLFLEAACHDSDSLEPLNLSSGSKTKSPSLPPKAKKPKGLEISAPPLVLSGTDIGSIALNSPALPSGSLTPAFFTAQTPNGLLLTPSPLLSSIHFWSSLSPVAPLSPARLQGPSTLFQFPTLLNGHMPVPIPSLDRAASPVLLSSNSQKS
Outline: as §1

SPI1 = SPI1 (Homo sapiens, UniProt P17947 1-270)
Outline: as §1

ERG = biological target: T5, ERG (Homo sapiens, UniProt P11308 1-479)
T5 sequence: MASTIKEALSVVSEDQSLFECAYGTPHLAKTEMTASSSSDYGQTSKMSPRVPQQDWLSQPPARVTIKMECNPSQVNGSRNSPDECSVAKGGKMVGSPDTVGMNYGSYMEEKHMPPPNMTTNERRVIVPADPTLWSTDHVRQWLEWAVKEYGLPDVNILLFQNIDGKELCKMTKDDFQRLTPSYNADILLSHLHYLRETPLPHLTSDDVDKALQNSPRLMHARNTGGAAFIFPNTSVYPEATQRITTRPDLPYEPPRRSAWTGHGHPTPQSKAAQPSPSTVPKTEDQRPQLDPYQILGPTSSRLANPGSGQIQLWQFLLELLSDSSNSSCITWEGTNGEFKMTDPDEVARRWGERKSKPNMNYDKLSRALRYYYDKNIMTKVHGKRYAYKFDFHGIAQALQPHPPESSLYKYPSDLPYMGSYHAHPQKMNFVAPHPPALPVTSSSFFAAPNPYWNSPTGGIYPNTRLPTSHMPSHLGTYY
Outline: as §1

SPIB = SPIB (Homo sapiens, UniProt Q01892 1-262)
Outline: as §1

ETV1 = ETV1 (Homo sapiens, UniProt P50549 1-477)
Outline: as §1

ETS2 = biological target: T6, ETS2 (Homo sapiens, UniProt P15036 1-469)
T6 sequence: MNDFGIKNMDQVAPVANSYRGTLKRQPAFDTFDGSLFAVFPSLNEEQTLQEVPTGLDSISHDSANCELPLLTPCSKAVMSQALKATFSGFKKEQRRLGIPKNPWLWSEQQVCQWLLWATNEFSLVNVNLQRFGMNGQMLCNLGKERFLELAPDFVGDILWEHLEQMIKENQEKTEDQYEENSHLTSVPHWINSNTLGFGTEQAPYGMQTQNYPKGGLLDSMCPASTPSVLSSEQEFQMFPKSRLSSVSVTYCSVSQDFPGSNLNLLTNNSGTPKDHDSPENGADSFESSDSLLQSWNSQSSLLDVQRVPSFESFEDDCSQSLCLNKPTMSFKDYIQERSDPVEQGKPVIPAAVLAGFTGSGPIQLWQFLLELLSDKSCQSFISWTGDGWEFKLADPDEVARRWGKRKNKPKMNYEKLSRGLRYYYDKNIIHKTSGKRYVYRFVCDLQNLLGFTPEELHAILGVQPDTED
Outline: as §1

SPDEF = biological target: T7, SPDEF (Homo sapiens, UniProt O95238 1-335)
T7 sequence: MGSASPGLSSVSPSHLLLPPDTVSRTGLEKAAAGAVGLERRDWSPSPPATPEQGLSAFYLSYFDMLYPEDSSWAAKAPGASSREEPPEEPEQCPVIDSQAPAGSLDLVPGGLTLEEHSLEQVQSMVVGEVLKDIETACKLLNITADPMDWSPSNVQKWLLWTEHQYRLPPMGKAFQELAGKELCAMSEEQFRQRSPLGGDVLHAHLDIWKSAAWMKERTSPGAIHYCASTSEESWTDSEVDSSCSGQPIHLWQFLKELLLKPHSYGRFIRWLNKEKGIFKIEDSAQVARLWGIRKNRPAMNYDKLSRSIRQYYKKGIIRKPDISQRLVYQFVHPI
Outline: as §1

ETV7 = biological target: T8, ETV7 (Homo sapiens, UniProt Q9Y603 1-341)
T8 sequence: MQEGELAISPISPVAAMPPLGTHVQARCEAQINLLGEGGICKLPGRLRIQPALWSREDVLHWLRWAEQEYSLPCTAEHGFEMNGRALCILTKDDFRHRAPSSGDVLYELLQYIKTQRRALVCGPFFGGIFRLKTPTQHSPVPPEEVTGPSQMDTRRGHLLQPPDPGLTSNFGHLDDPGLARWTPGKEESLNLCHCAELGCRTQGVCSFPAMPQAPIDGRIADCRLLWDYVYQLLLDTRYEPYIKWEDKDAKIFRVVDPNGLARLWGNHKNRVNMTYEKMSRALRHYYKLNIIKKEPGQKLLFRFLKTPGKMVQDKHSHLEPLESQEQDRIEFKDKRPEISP
Outline: as §1

ELF5 = biological target: T9, ELF5 (Homo sapiens, UniProt Q9UKW6-2 1-255)
T9 sequence: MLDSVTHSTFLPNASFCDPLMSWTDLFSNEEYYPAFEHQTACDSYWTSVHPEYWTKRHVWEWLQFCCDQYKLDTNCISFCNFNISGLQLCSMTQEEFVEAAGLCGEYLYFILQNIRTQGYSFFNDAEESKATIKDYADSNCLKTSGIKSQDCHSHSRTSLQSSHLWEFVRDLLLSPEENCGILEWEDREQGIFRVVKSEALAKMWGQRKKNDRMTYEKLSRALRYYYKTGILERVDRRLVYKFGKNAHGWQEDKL
Outline: as §1

ETV3 = biological target: T10, ETV3 (Homo sapiens, UniProt P41162-2 1-143)
T10 sequence: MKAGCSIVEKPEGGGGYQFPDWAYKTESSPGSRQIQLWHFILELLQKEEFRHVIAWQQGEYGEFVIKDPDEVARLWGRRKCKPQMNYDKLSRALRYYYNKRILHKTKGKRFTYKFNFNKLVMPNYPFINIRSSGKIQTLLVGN
Outline: as §1

CRX, sequence (O43186 whole entry): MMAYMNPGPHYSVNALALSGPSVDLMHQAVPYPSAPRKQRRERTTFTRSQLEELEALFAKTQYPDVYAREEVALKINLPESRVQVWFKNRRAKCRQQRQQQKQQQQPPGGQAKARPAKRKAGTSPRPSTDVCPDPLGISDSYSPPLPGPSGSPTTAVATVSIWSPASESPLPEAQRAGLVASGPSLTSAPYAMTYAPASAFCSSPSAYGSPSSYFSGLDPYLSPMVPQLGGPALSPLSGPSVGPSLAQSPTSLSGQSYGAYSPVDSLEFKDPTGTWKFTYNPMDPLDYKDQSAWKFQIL
ETV1, sequence (P50549 whole entry): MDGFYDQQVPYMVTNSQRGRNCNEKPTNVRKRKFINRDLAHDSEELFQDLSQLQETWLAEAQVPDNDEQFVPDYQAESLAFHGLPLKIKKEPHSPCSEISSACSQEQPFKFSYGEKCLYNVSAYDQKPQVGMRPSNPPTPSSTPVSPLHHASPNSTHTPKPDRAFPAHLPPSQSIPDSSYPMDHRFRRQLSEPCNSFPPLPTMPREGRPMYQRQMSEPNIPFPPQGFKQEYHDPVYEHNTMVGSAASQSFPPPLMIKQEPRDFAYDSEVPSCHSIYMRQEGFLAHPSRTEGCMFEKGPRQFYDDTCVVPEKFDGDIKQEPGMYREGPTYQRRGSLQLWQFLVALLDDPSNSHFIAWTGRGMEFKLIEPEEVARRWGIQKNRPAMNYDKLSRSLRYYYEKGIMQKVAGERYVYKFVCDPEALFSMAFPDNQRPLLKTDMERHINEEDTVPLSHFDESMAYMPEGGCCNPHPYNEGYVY
SPIB, sequence (Q01892 whole entry): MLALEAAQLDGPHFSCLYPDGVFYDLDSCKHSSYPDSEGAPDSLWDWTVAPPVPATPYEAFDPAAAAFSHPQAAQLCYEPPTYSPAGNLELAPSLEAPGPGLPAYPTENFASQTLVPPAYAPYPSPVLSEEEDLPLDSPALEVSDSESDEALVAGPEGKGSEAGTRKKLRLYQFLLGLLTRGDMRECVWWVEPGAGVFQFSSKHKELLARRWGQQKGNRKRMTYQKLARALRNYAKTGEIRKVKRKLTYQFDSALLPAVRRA

With GAGCTA the binding signal (EHF) was 1 fold enrichment (6-mer frequency, TF over GST control) and the binding signal (ELF3) was 1.02 fold enrichment (6-mer frequency, TF over GST control).
In the case of GCATAA, the binding signal (CRX) is reported as 1.15 fold enrichment (6-mer frequency, TF over GST control).
With TACGGG the binding signal (ELF3) was 1.01 fold enrichment (6-mer frequency, TF over GST control) and the binding signal (ERF) was 1.08 fold enrichment (6-mer frequency, TF over GST control).
In the case of GATTGG, the binding signal (ELK3) is reported as 1.01 fold enrichment (6-mer frequency, TF over GST control) and the binding signal (CRX) is reported as 1.01 fold enrichment (6-mer frequency, TF over GST control).
With AAGGGA the binding signal (SPI1) was 1.07 fold enrichment (6-mer frequency, TF over GST control) and the binding signal (ELF3) was 1.03 fold enrichment (6-mer frequency, TF over GST control).
AGCCGA was tested, and the binding signal (CRX) was 1.08 fold enrichment (6-mer frequency, TF over GST control).
For GGATGA, the binding signal (ERG) was 1.01 fold enrichment (6-mer frequency, TF over GST control), the binding signal (EHF) was 1 fold enrichment (6-mer frequency, TF over GST control) and the binding signal (SPIB) was 1.06 fold enrichment (6-mer frequency, TF over GST control). For the same sequence, the binding signal (CRX) was 1.11 fold enrichment (6-mer frequency, TF over GST control), the binding signal (ETV1) was 1.05 fold enrichment (6-mer frequency, TF over GST control) and the binding signal (ETS2) was 1.1 fold enrichment (6-mer frequency, TF over GST control). The binding signal (SPDEF) was 1.11 fold enrichment (6-mer frequency, TF over GST control), the binding signal (ETV7) was 1.06 fold enrichment (6-mer frequency, TF over GST control) and the binding signal (ELF5) was 1.11 fold enrichment (6-mer frequency, TF over GST control). The binding signal (ETV3) was 1.03 fold enrichment (6-mer frequency, TF over GST control).
With TATCGG the binding signal (CRX) was 1.1 fold enrichment (6-mer frequency, TF over GST control).
GCGGAT was tested, and the binding signal (CRX) was 1.2 fold enrichment (6-mer frequency, TF over GST control) and the binding signal (SPDEF) was 1.25 fold enrichment (6-mer frequency, TF over GST control).
